High-throughput results (PubChem BioAssay)
hcDAF-12 act = H. contortus DAF-12 nuclear receptor activators, primary screen, cell-based, luminescence, HEK293, lit1-tk-luc reporter; HEK293 hcDAF-12 lit1-tk-luc reporter; 0% DMSO, 100% Δ7-dafachronic acid; activation, % at 6.8 µM; AID 652067, 2013; 370,000 compounds, 1.4% hits;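 active = activation above the mean of all tested compounds plus 3 SD, cut at about 5.5% in these data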;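 also: 100% = response to 3 µM Δ7-dafachronic acid high control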
ssDAF12 agonist = S. stercoralis DAF-12 nuclear receptor activators, primary screen, cell-based, luminescence, HEK293, GRIP1 co-expression, lit1-tk-luc. Nuclear hormone receptor DAF-12 (Strongyloides stercoralis). HEK293 ssDAF-12/GRIP1 lit1-tk-luc reporter; % of 3 µM dafachronic acid response. activation, % at 6.8 µM. 370,000 compounds, 1% hits. AID 652126, 2013;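 active = activation above the mean over all tested compounds plus 3 SD, cut at about 0.9% in these data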;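 also: 0% = DMSO-only wells and 100% = 3 µM delta7-dafachronic acid wells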
hgDAF12 agonist = H. glycines DAF-12 receptor agonists, primary screen, cell-based, luminescence, HEK293, GAL4 fusion, UAS-luciferase; HEK293 GAL4-hgDAF12 UAS-luciferase reporter, agonist luminescence; normalized to butyrate control; activation, % at 6.8 µM; 370,000 compounds, 1.8% hits; Nuclear hormone receptor DAF-12 (Heterodera glycines), GAL4 fusion;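 active = activation above a cutoff set at the mean of all screened compounds plus 3 SD, cut at about 10% in these data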;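 also: 0% = DMSO wells and 100% = sodium butyrate wells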
DAX1 inh-1 = DAX1 (NR0B1) inhibitors, primary screen, cell-based, HEK293, Gal4-DAX1, luciferase luminescence | Nuclear receptor subfamily 0 group B member 1 (Homo sapiens), P51843 | inhibition, % at 6.75 µM | HEK293 Gal4-DAX1 luciferase reporter | 340,000 compounds, 0.99% hits;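 active = inhibition above the mean over all tested compounds plus 3 SD, cut at about 4.2% in these data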;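 also: 0% = DAX1-transfected cells with DMSO and 100% = empty-vector control cells with DMSO; inhibition shows as a rise in luminescence from relieved DAX1 repression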
Target sequence (P51843 207-470 limits assumed): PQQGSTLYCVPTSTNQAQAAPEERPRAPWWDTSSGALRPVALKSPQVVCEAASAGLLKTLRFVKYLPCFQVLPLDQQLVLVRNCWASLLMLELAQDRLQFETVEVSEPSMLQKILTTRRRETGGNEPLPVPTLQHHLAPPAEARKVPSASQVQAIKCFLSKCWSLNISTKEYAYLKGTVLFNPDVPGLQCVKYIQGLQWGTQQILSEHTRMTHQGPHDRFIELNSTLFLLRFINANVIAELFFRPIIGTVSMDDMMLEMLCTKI
DAX1 inh-2 = DAX1 (NR0B1) inhibitors on StAR promoter, primary screen, cell-based, luminescence, SF-1 (NR5A1), full-length DAX-1; HEK293T StAR-luciferase reporter, SF-1/DAX-1 repression relief; inhibition, % at 6.8 µM; 370,000 compounds, 1.1% hits; AID 652010, 2013;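 active = inhibition above the mean over all tested compounds plus 3 SD, cut at about 3.6% in these data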;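 also: 0% = DAX-1 cells with DMSO and 100% = cells lacking DAX-1 with DMSO; higher inhibition means more luminescence from relief of DAX-1 repression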
PolyA inh = polyadenylation inhibitors in yeast reporter cells, primary screen, luminescence, S. cerevisiae | S. cerevisiae SKY197-pL101 polyadenylation reporter, beta-gal luminescence; efflux-impaired pdr1/pdr3 knockout yeast; score 100 = 6 SD above DMSO | activity score, % at 12 µM | 300,000 compounds, 0.02% hits;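 active = lowest replicate activity score at least 50, where 100 means six control SD above control mean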;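 also: yeast exposed to compound for 9 h at 30 °C; higher score means more reporter readthrough which indicates perturbed polyadenylation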
Numbers without * were called inactive; . = no result given. Rows were chosen to be rich in hits. Some 4.1% of all compounds tested hit in one or more screens of this group.

SMILES | hcDAF-12 act | ssDAF12 agonist | hgDAF12 agonist | DAX1 inh-1 | DAX1 inh-2 | PolyA inh
COC(=O)C1=C(C)N(Cc2ccc(C(F)(F)F)cc2)C(=NCc2ccccc2)NC1c1cccc(Cl)c1 (stereo not drawn) | 4.6 | -0.8 | -0.6 | . | -0.1 | .
CC1=CC2=NC(=O)/C(=C\c3cccn3CCOc3ccccc3C)C(=N)N2O1 | -3.7 | -1.8 | -2.2 | 1.2 | -1.1 | -10.2
Cc1nn2cc(-c3ncc(C(F)(F)F)cc3Cl)cnc2c1Br | 2.6 | 0.1 | 13.1* | . | 1.5 | -16.1
O=C(COC(=O)COc1ccc2ccccc2c1)NCC(F)(F)F | 5.6* | -1.3 | -0.3 | 0.5 | 0.0 | 15.8
N/C(=N\OC(=O)c1ccccc1)c1ccccn1 | 3.8 | -0.8 | 6.1 | -2.8 | 3.1 | 20.4
CN(Cc1cccc(F)c1)C(=O)c1ccc2c(=O)n3c(nc2c1)CCC3 | -0.8 | -0.6 | -1.6 | 0.7 | 0.1 | -4.8
O=C1CNc2cc(Cl)ccc2N1 | 2.4 | -0.4 | 3.1 | 0.1 | 0.5 | .
[O-][N+](=C(c1ccccc1)c1ccccc1)c1ccccc1 | 2.5 | 0.9* | -0.5 | 0.9 | -0.4 | .
COc1ccc(/C=N/NC(=O)CCNc2n[nH]c(=O)[nH]c2=O)c(OC)c1 | -1.9 | -0.9 | 0.7 | -0.4 | -0.3 | 19.7
Nc1nc2c(ncn2[C@@H]2O[C@H](C(=O)N[C@@H](Cc3ccccc3)C(=O)NCC3CCCCC3)[C@@H](O)[C@H]2O)c(=O)[nH]1 | -0.3 | -0.8 | -1.3 | . | -1.2 | .
COc1ccc(NC(=O)c2ccc3ccccc3c2OC)cc1 | -0.1 | -1.2 | 4.1 | 4.4* | -0.3 | -30.6
COc1cc(OC)c(NC2c3ccccc3C(=O)N2c2cc(C)ccn2)cc1Cl (stereo not drawn) | 0.1 | -0.2 | 11.7* | 0.3 | 3.6* | 1.3
COC(=O)c1cscc1NC(C)=O | -0.9 | -1.2 | 2.8 | 0.4 | 0.1 | -1.8
COc1ccccc1CCC(=O)OCC(=O)NC1CCCC1 | -0.3 | -1.3 | -1.9 | -0.8 | 3.7* | -2.0
Fc1ccc(-c2nc3c4ccccc4ccn3c2Cc2ccccc2)cc1 | 2.5 | 1.6* | 1.6 | 0.6 | -0.8 | .
CC(C)(O)c1[nH]c2cc(F)ccc2c1C(C)(C)O | 5.7* | 0.0 | 3.5 | 1.2 | 0.7 | 17.9
O=C(NCCc1ccccc1)c1[nH]c(C(F)(F)F)nc1-c1ccccc1 | -1.6 | 1.2* | -0.3 | . | -1.1 | .
O=c1[nH][nH]c2c1[C@H](c1ccc(F)cc1)O[C@H](C1CCCCC1)C2 | -0.8 | -0.6 | -0.6 | . | -1.8 | .
C=CCNC(=O)c1ccsc1N | 1.4 | -0.8 | 2.3 | . | 4.2* | .
COc1c(Cl)cc(-c2noc(C)c2C(=O)NCc2ccc3c(c2)OCO3)cc1Cl | -1.3 | -0.9 | 1.2 | 4.3* | -0.7 | 7.4
CC(Cc1cnccn1)NC(=O)c1cc(COc2ccc(F)cc2F)on1 (stereo not drawn) | -2.2 | -1.1 | -2.1 | 0.7 | 0.4 | 18.7
CCCCCCCCN1C(=O)[C@@H](CC(=O)NCCCOCCCC)C[C@@]2(C(=O)OC)C1=C[C@H](C(C)C)O[C@@H]2C1CC1 | -0.4 | -1.0 | -0.7 | . | -0.5 | .
O=C(Nc1ccc(NC(=O)C2CC2)cc1)c1ccco1 | 2.2 | 0.3 | 10.9* | -0.1 | 1.4 | 6.8
Cc1ccc2oc(=O)c3cnn(CC(=O)N4CCc5ccccc5C4)c3c2c1 | 0.6 | -1.1 | 2.7 | 6.3* | 0.1 | 11.1
O=C(N/N=C/c1ccccc1C(F)(F)F)c1ccc(O)cc1 | 1.1 | -0.2 | 7.1 | 5.0* | 1.6 | 5.0
SMILES | hcDAF-12 act | ssDAF12 agonist | hgDAF12 agonist | DAX1 inh-1 | DAX1 inh-2 | PolyA inh
COc1ccc(OCC(=O)N2CCCC2=O)c([N+](=O)[O-])c1 | -0.7 | -0.8 | -2.0 | 0.4 | -0.7 | 6.0
O=C(NCCCc1ccccc1)[C@H](Cc1ccccc1)NC1(C(=O)NCCc2c[nH]c3ccccc23)CCOCC1 | -0.5 | -1.0 | 0.2 | . | . | .
O=C(CSc1n[nH]c(-c2ccncc2)n1)NC1CCS(=O)(=O)C1 (stereo not drawn) | -1.2 | -0.7 | -1.0 | 0.6 | -0.4 | 10.3
CC1CCC(=O)N(CCSc2ccccc2)CC1 (stereo not drawn) | 6.2* | 0.0 | 7.3 | 0.8 | 1.6 | -0.3
C=CCNc1oc(/C=C/c2ccccc2)nc1C#N | 4.5 | 0.9* | 9.0 | 3.0 | 3.9* | -13.1
O=S1(=O)CC2c3ccccc3CCN2CN1CCc1ccccc1 (stereo not drawn) | -1.1 | -0.7 | 0.2 | . | 0.1 | .
Cc1ccc(NC2SC(=O)N(CC(=O)O)C2=O)cc1 (stereo not drawn) | 4.9 | 1.2* | 2.5 | 1.2 | -0.1 | 14.0
COCCCN1C(=O)C(CC(=O)NCc2cccs2)CC(C(=O)N(C(C)C)C(C)C)=C1C (stereo not drawn) | -0.7 | -0.8 | 0.2 | . | 0.3 | .
CCOC(=O)c1c(NC(=S)NCc2ccccc2)sc2c1CCN(C(=O)OCC)C2 | -0.5 | -1.5 | -1.3 | 6.0* | -0.4 | -6.7
Nc1cc(=O)[nH]c(SCCNS(=O)(=O)c2ccccc2)n1 | 3.4 | 0.9* | 2.6 | -1.6 | 0.1 | -0.9
Cc1ccc(C2C(C#N)=C(N)N(c3ncn[nH]3)C3=C2C(=O)CC(C)(C)C3)cc1 (stereo not drawn) | -0.5 | -1.1 | -1.0 | -1.1 | 0.5 | -11.8
Cc1ccc2c(c1)C1CS(=O)(=O)N(Cc3ccccc3)C(=O)N1C2 (stereo not drawn) | -2.2 | -0.7 | -1.2 | . | -0.7 | .
CC(C)c1nnc(SCC(=O)Nc2ccc3c(c2)OCCO3)n1C | -1.0 | -1.2 | 1.0 | -0.1 | -0.6 | -5.4
COc1ccc(N2c3ccccc3CN(Cc3ccccc3)CC2Cc2cc(OC)c(OC)c(OC)c2)cc1 (stereo not drawn) | -1.0 | -1.5 | 4.1 | 0.9 | 1.6 | .
C=CCC[C@H](Cc1ccc(F)cc1)C(=O)OC[C@H](C)NC(=O)[C@@H](CC=C)CC(=O)N[C@H](CO)Cc1ccccc1 | -1.7 | -1.1 | -1.5 | 1.4 | -0.5 | .
Fc1ccc(-c2nc3c4ccccc4ccn3c2Cc2ccsc2)cc1 | 3.5 | 1.1* | 8.3 | . | 0.4 | .
O=C(O)c1ccc(/C=N/Nc2nc3ccccc3[nH]2)cc1 | -0.5 | -0.5 | 2.2 | 8.9* | 0.2 | 13.6
Cc1cc(=O)[nH]c(SCC(=O)N2C(C)CCCC2C)n1 (stereo not drawn) | 1.1 | -0.4 | 2.6 | 1.0 | 0.0 | -10.0
